Shn3 inh set2 = Schnurri-3 reporter inhibition in Clone20 osteoblasts; Clone20 osteoblast Shn3 3'UTR firefly luciferase, 24 h; inhibition, % at 12.5 µM; hit rate 0.52% among 360,000; AID 588674;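 active = mean inhibition of at least 75% with every replicate also reaching 75%; inconclusive = mean inhibition at least 75% but some replicate below; inactive = mean inhibition below 75%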
HIF-2a inh = blocks HIF-2a reporter activity; 786-0 RCC cells HIF-2a reporter, luciferase luminescence, overnight; hit rate 0.72% among 360,000; inhibition, % at 18.8 µM; AID 624352;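 active = inhibition of the luminescence signal of 40% or more relative to plate controls, in a single-dose primary screen at 18.75 µM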
KKLEB cytotox = CF airway cell cytotoxicity counter-screen. AID 602141. hit rate 0.36% among 360,000. KKLEB CF airway cells viability, ATPlite luminescence, overnight; hits give low values; cells stimulated with P. aeruginosa culture filtrate. activity change (cytotoxicity), % at 5 µM;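 active = corrected activity change at or below -50% at 5 µM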
CF NFkB inh = blocks PAF-induced NF-kB reporter in cystic fibrosis cells; KKLEB NF-kB-GFP reporter, GFP fluorescence overnight; inhibition, % at 5 µM; hit rate 0.86% among 360,000; AID 588850;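 active = at least 50% inhibition at 5 µM, scaled per plate between neutral and stimulator controls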;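 note: PAF is a Pseudomonas aeruginosa culture filtrate used as stimulus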
Peg3 prom inh-1 = reduces Peg3 promoter-driven luciferase expression in HeLa; HeLa PEG-Prom luciferase reporter, luminescence, overnight; hit rate 1.7% among 360,000; AID 588405; inhibition, % at 20 µM;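 active = inhibition of at least 50% at 20 µM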
Peg3 prom inh-2 = Peg3 promoter inhibition confirmation; shares compounds with Peg3 prom inh-1; HeLa PEG-Prom luciferase reporter, luminescence, overnight; inhibition, % at 20 µM; hit rate 84% among 1,300;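 active = at 20 µM dose, 40% or more inhibition averaged across four replicates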
CF NFkB inh conf = CF NF-kB inhibition confirmation, single concentration. shares compounds with CF NFkB inh. hit rate 64% among 1,300. KKLEB CF airway cells, PAF-induced NF-kB-GFP fluorescence, overnight. inhibition, % at 5 µM; in the data active = inhibition above about 40%;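 note: stimulus PAF is a Pseudomonas aeruginosa filtrate and not platelet activating factor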
Numbers stand for hits; n = inactive; u = inconclusive; x = not tested or not shown. An excerpt weighted towards active compounds, which were near 2.6% of everything screened.

SMILES | Shn3 inh set2 | HIF-2a inh | KKLEB cytotox | CF NFkB inh | Peg3 prom inh-1 | Peg3 prom inh-2 | others
CC(C)(C)C(Cn1ccnc1)NC(=O)c1ccc2nc(C3CC3)oc2c1 (stereo unspecified) | n | n | n | n | n | x
CN1C/C(=C/c2ccccc2[N+](=O)[O-])C(=O)/C(=C\c2ccccc2[N+](=O)[O-])C1 | n | n | n | n | 96 | 100
O=C1C=CC(=O)N1c1ccc(-c2nc3ccccc3o2)cc1 | n | n | n | 51 | 108 | 97 | CF NFkB inh conf=n
COc1ccc(C(=O)O/N=C(\N)c2ccccn2)cc1 | n | n | n | n | 99 | 92
N/C(=N\OC(=O)c1ccccc1)C(Cc1ccccc1)C(=O)NOC(=O)c1ccccc1 (stereo unspecified) | n | n | n | n | 99 | 99
Cc1ccsc1-c1nc(CN(C)C(C2CC2)C2CC2)c(C)o1 | n | n | n | n | n | x
O=C(NCc1ccccc1)c1cccc(COc2ccc3c(c2)CCC3)c1 | n | n | n | n | n | x
COC(CNC(=O)c1ccc2c3c(onc13)-c1ccccc1C2=O)OC | x | n | n | n | 102 | 99
COc1ccc(CCNC(=O)c2ccc(NC(=O)CC3SC(N4CCCCC4)=NC3=O)cc2)cc1 (stereo unspecified) | n | n | n | n | n | x
COc1ccc(CCNC(=O)c2nnn(CC(=O)Nc3ccc(C)cc3C)c2N)cc1OC | n | n | n | n | n | x
Clc1cccc(Cc2c(-c3ccco3)nc3ccc(Br)cn23)c1 | n | n | n | n | n | x
COc1ccc(-c2sc3ccccc3c2-c2ccc(OCCN3CCCCC3)cc2)cc1 | n | n | n | n | 96 | 79
Clc1ccccc1-c1cnc2sc(NCc3ccc4c(c3)OCO4)nn12 | n | n | n | n | 66 | n
CC(=O)Nc1ccc(/C=C/c2nc(-c3ccccc3O)n[nH]2)cc1 | n | n | n | n | n | x
Cc1ccc(-c2nnc(-c3ccc(NC(=O)Cc4cccs4)cc3)o2)cc1 | n | n | -77 | 71 | 55 | n
O=C(O)c1cccc(COc2ccc3c(c2)CCC3)c1 | n | 88 | n | n | 85 | 73
Cc1ccc(-n2cc(-c3ccccc3)c3c(N4CCOCC4)ncnc32)cc1 | n | n | n | 84 | 67 | 63 | CF NFkB inh conf=87
CCCc1nc2oc3c(Cl)ncnc3c2c2c1CCCC2 | n | n | n | n | 99 | n
COc1ccc(/C=C2/CCCC(CN(C)C)C2=O)cc1 (stereo unspecified) | n | n | n | n | 98 | 99
CC(=O)NC(c1ccc(Cl)cc1)c1ccc2cccnc2c1O (stereo unspecified) | 87 | n | n | n | 60 | 70
COc1ccc(NC(=O)c2ccc3c(c2)NC(=O)CS3)cc1 | n | n | n | n | n | x
CCN(CC)Cc1nc2c(c(=O)[nH]1)C(CC)(CC)Cc1ccccc1-2 | n | n | n | n | n | x
CCOC(=O)N1CCN(C(=O)c2cn(CC)c3ccc(S(=O)(=O)N4CCOCC4)cc3c2=O)CC1 | n | n | n | n | n | x
CC(C)COc1ccc(C(=O)Nc2ccc(NC(=O)c3ccco3)cc2)cc1 | n | n | n | n | 77 | n
O=C1c2cccc(NCCNCCO)c2C(=O)c2cccc(NCCNCCO)c21 | n | 78 | n | n | 99 | n
SMILES | Shn3 inh set2 | HIF-2a inh | KKLEB cytotox | CF NFkB inh | Peg3 prom inh-1 | Peg3 prom inh-2 | others
CN(C)CCN(Cc1ccco1)C(=O)c1cc2c(Cl)nc3ccccc3c2s1 | n | n | n | n | n | x
COc1ccc(NC(=O)Nc2nc(C(N)CC(C)C)cs2)cc1 (stereo unspecified) | n | n | n | n | n | x
O=C1C(=Cc2ccc(Cl)cc2)CCc2ccccc21 | n | n | n | n | n | x
COc1ccc(CNC(=O)C(=O)NCCCn2ccnc2)cc1 | n | n | n | n | n | x
N=c1n(CCN2CCCCC2)c2ccccc2n1CC(O)c1ccc(Cl)c(Cl)c1 (stereo unspecified) | n | n | n | n | 117 | 100
CCOC(=O)c1cccc(NS(=O)(=O)c2c(C)[nH]c(=O)[nH]c2=O)c1 | n | n | n | n | n | x
c1ccc(CCNc2nc(-c3ccncc3)nc3ccccc23)cc1 | n | n | n | n | 56 | 69
CCOc1ccc(C(CC(=O)O)n2cnnn2)cc1 (stereo unspecified) | n | n | n | n | n | x
COc1ccc(C#Cc2c(-c3ccsc3)oc3ccc(N4CCOCC4)cc23)cc1 | n | n | n | n | n | x
FC(F)(F)c1cccc(Oc2nc(-c3ccccc3)nnc2C(F)(F)F)c1 | n | n | n | n | n | x
CC(C)CNc1ncnc2c1ncn2[C@H]1CN(Cc2ccc3c(c2)OCO3)C[C@@H](CO)O1 | n | n | n | n | n | x
COc1ccccc1N1CCN(CC(=O)Nc2cc(F)ccc2C)CC1 | n | n | n | n | n | x
OC1(c2ccc(Cl)c(Cl)c2)C[n+]2ccccc2N1Cc1ccccc1 (stereo unspecified) | n | n | n | n | 95 | 90
Cc1ccc(C)c2c1CCC(=Cc1ccccc1[N+](=O)[O-])C2=O | n | n | n | n | n | x
COc1ccc2ccccc2c1/C=N\NC(=O)c1cccnc1 | n | n | n | n | n | x
CCOC(=O)CSC1=NC(=O)/C(=C\c2ccc(Cl)cc2)S1 | n | n | n | n | 88 | n
C[C@]12c3[nH]c4ccc(Cl)cc4c3CCN1C(=O)[C@@H](CC(=O)NCc1cccc(C(F)(F)F)c1)C[C@@H]2C(=O)N1CCOCC1 | n | n | n | n | n | x
Cc1[nH]c(=O)[nH]c(=O)c1/C=N/NC(=O)[C@@H](N)CC(C)C | n | n | n | n | n | x
CCOc1cccc2sc(N(CCCN(C)C)C(=O)c3ccc(S(=O)(=O)N(CC)Cc4ccccc4)cc3)nc12 | n | n | n | n | 95 | 97
CN(c1ccccc1)S(=O)(=O)c1ccc(Cl)nc1 | n | n | n | n | n | x
COCC(C)n1c(C)cc(C(=O)COC(=O)c2cccn2C)c1C (stereo unspecified) | n | n | n | n | 56 | 45
COc1ccc(CCN2CC(C(=O)NCCN3CCCC3=O)CCC2=O)cc1 (stereo unspecified) | n | n | n | n | n | x
CC(C)(C)S(=O)N1Cc2cc(C(=O)NCc3ccc(Oc4ccccc4)cc3)nc(-c3cccc(-c4cc5ccccc5o4)c3)c2[C@@H]1CCO (stereo partly specified) | n | n | n | n | 80 | n
O=c1c2ccccc2nc(/C=C/c2ccc([N+](=O)[O-])cc2)n1CCCO | n | n | n | n | n | x
CCC(c1ccc(O)c(O)c1)C(CC)c1ccc(O)c(O)c1 (stereo unspecified) | n | 79 | n | 84 | 100 | 98
SMILES | Shn3 inh set2 | HIF-2a inh | KKLEB cytotox | CF NFkB inh | Peg3 prom inh-1 | Peg3 prom inh-2 | others
CN(C)CC1CCC/C(=C/c2ccc(Cl)cc2)C1=O (stereo unspecified) | n | n | n | n | 96 | 98
C[C@@H]1[C@H]2[C@@H]3CC[C@@H](C3)[C@H]2CN[C@H]1c1cn(Cc2ccccc2)c2ccccc12 | n | n | n | n | 71 | 54
CC(=O)Nc1ccc(NC(=O)CCCN2C(=O)C(c3ccccc3)Oc3cccnc32)cc1 (stereo unspecified) | n | n | n | n | n | x
Cc1cc(C)c(CN2CCN(CCCn3cnc(C(=O)Nc4ccc(C)c(C)c4)n3)CC2)c(C)c1 | n | n | n | n | 98 | 97
CN(C)c1ccc(/C=C/c2nc3ccccc3s2)cc1 | n | 62 | -83 | n | 102 | 67
O=C(O)CCC(NC(=S)Nc1ccccc1)C(=O)O (stereo unspecified) | n | n | n | n | n | x
CCN1C(=O)CS/C1=N\S(=O)(=O)c1ccc(Cl)cc1 | n | n | n | n | n | x

Assay outcomes as filed in PubChem BioAssay.
